Bioassay records deposited in PubChem BioAssay by The Scripps Research Institute Molecular Screening Center.
CHRM1 PAM: potentiates human M1 receptor response to acetylcholine | P11229 | CHO-K1 hM1, Fluo-8 calcium fluorescence, ACh EC20; 0% = ACh EC20, 100% = maximal ACh | activation, % at 3 µM | 0.088% of 360,000 active | AID 588819; in the data active = activation above about 19%, passing the limit was not always enough
Target sequence (P11229 whole entry, looked up): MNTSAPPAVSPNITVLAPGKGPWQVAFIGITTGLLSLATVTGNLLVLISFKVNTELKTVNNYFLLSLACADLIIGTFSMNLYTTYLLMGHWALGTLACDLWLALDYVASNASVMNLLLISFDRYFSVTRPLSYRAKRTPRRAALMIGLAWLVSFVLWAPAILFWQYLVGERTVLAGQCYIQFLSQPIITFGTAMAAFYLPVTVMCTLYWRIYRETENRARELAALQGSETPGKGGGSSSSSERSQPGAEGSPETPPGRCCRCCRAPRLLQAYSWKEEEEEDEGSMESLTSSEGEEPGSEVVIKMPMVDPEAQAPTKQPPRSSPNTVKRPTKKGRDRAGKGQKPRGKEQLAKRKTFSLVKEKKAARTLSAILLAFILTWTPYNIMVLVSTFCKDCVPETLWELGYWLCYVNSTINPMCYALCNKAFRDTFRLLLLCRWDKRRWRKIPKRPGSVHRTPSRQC
M1 ag: human M1 muscarinic receptor agonism. P11229. CHO-K1 hM1, Fluo-8 calcium fluorescence, agonist mode; 0% DMSO, 100% acetylcholine EC100. activation, % at 3 µM. 0.33% of 360,000 active;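 active = activation above the run's mean compound activation plus 3 SD, cut at about 16% in these data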;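 note: peak over basal fluorescence ratio within a 140 s kinetic read after compound addition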
M1 antag: human CHRM1 antagonism; P11229; CHO-K1 hM1, Fluo-8 calcium fluorescence, ACh EC80 antagonist; inhibition, % at 3 µM; 1.3% of 360,000 active; AID 588852;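 active = percent inhibition above its own plate's cutoff, namely the mean of that plate's compound wells plus 3 SD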;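 note: peak over basal fluorescence ratio during 140 s after agonist addition; 0% = ACh EC80 plus DMSO and 100% = DMSO alone without agonist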
M1 ag parental: counter-screen for M1 agonists: effect in parental CHO-K1 cells; Fluo-8 calcium fluorescence; scaled to maximal ATP response, vehicle zero; activation, % at 3 µM; 0.48% of 360,000 active; AID 602248; in the data active = activation above about 15%;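 note: untransfected CHO-K1 host cells lacking M1 receptor as counterscreen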
CHO-K1 Ca antag: nonselective inhibitor or artifact in parental CHO-K1 cells | ATP-induced calcium, Fluo-8 fluorescence | inhibition, % at 3 µM | 0.6% of 360,000 active | AID 602250;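 active = inhibition above a per-plate cutoff, the plate's mean sample inhibition plus 3 SD, cut at about 24% in these data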;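 note: 0% = DMSO plus EC80 ATP and 100% = DMSO alone without ATP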
M1 PAM parental: M1 PAM counterscreen hit in parental CHO-K1 cells; ATP EC20, Fluo-8 calcium fluorescence; 0% at ATP EC20, 100% at ATP max; AID 602247; activation, % at 3 µM; 0.02% of 360,000 active;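 active = activation above the run cutoff, the mean activation of all test compounds plus 3 SD, cut at about 40% in these data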;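 note: peak over basal fluorescence ratio in a 140 s read after ATP addition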
Numbers without * were called inactive; . = not tested or not shown. A selection: hits, their analogues and other compounds. The true share with any hit is near 2.3%.

SMILES	CHRM1 PAM	M1 ag	M1 antag	M1 ag parental	CHO-K1 Ca antag	M1 PAM parental
O=S(=O)(c1ccc(Cl)nc1)N1CCC(Cc2ccccc2)CC1	7	-2	-12	1	-15	7
Cn1c(N)c(C(=O)COC(=O)CSc2cccc3cccc(Cl)c23)c(=O)n(C)c1=O	4	-4	-1	0	-14	14
O=C(CN1CCCCC1)N1c2ccccc2Oc2ccccc21	-22	-5	75*	2	-6	24
O=C(CNc1ccc(C(F)(F)F)cc1)Nc1cccc(S(=O)(=O)N2CCCCC2)c1	-11	0	24*	7	6	9
CCOC(=O)C1CCCN(Cc2cc(OC)c(O)c(OC)c2)C1 (stereo not drawn)	-15	42*	6	0	-1	2
COc1cc(/C=N/Nc2nc(Nc3ccccc3)nc(-n3nc(C)cc3C)n2)cc(OC)c1OC	-18	-5	26*	5	6	7
O=C(COC(=O)c1ccccc1)Nc1cccc(S(=O)(=O)NC2=NCCCCC2)c1	7	-6	-7	0	-9	20
COc1ccc(N2CCN(C(=O)COC(=O)c3oc4ccc(OC)cc4c3C)CC2)cc1	-12	0	14	16*	5	-9
C=CCN(C(=O)c1csnn1)C(C(=O)NCc1ccc(F)cc1)c1cccs1 (stereo not drawn)	3	-7	-2	2	-14	15
COc1ccc(C(=O)Nc2ccc(CN3CCCCC3)cc2)cc1	-5	-7	10	1	-10	-3
CCN(CC)CC#CCOC(c1ccccc1)c1ccccc1	-23	-5	94*	1	-15	24
COc1ccccc1CN1C[C@@H]2C[C@@H](c3[nH]c4c(C)cccc4c3C)N3CCC[C@@]23C1=O	10	1	-10	15*	-24	31
Cc1ccccc1C(=O)Nc1cccc(C(=O)Nc2ccccc2C(=O)O)c1	5	-2	7	0	26*	-21
CCC1CCCCN1S(=O)(=O)c1ccc(NC(=O)c2ccncc2)cc1 (stereo not drawn)	-13	4	34*	16*	12	-14
ClC1=CN(C2=NCCC2)CC1	-1	-10	3	6	10	6
COc1ccc(NC(=O)CN(c2ccc(OC)c(Cl)c2)S(=O)(=O)c2ccccc2)c(OC)c1	4	-3	-4	0	-16	25
CC1CN(C(=O)c2cccc(S(=O)(=O)N3CCN(c4ccc(F)cc4)CC3)c2)CC(C)O1 (stereo not drawn)	0	2	-5	9	-9	-3
COc1cccc(C(=O)C2CCCN(Cc3cn(C)nc3-c3ccccc3)C2)c1 (stereo not drawn)	2	-10	-8	0	3	6
Cc1ccc(S(=O)(=O)N2CCN(C(=O)COC(=O)c3ccc(C(C)(C)C)cc3)CC2)c(C)c1	8	-2	-3	0	9	-20
N#C/C(=N\Nc1ccc(Cl)cc1)C(=O)c1ccccc1	-2	7	15	7	31*	-3
COc1ccc(CCN(C)C(=O)COc2ccc(C(=O)c3ccccc3)cc2)cc1OC	-1	-1	3	1	-1	-17
Cc1ccc(S(=O)(=O)N2CCCC2CNC(=O)C(=O)NCCN2CCOCC2)cc1 (stereo not drawn)	4	-3	-2	1	0	7
C/C=C/c1ccc(OCC(=O)Nc2ccncc2)c(OC)c1	-9	-1	14	15*	17	-1
Cc1csc(NC(=O)CSc2ccc([N+](=O)[O-])cn2)n1	7	-4	-2	16*	-3	18
O=C1CCCN1CCCNCC(=O)N1c2ccccc2Sc2ccccc21	-24	-6	77*	0	-16	19
SMILES	CHRM1 PAM	M1 ag	M1 antag	M1 ag parental	CHO-K1 Ca antag	M1 PAM parental
COc1ccc(CN2CCN(Cc3cccc(Oc4ccccc4)c3)CC2)c(OC)c1OC	-26	-5	44*	10	9	-6
CCCNC(=O)C1(C)CCN(C(=O)c2ccc(F)c(Cl)c2)C1 (stereo not drawn)	2	-4	2	0	-3	-8
CCOc1ccc(C(=O)NCC(=O)N2CCN(C/C=C/c3ccccc3)CC2)cc1OCC	-14	27*	30*	1	-7	9
CC(C)n1ncc2c(C(=O)NCC(=O)Nc3ccccc3Br)cc(C3CC3)nc21	-5	-5	10	0	-6	3
CC(C)(C)c1ccc(CC(=O)N2CCC2(C)C(=O)Nc2cnc3ccccc3c2)cc1 (stereo not drawn)	-21	0	36*	11	-2	10
COc1ccc(C(=O)NC(C(=O)NCc2ccccn2)C(C)C)cc1 (stereo not drawn)	0	-2	2	0	5	1
CCOc1cccc(NC(=O)C(Cc2cccs2)c2nn[nH]n2)c1 (stereo not drawn)	-7	-4	12	0	27*	-9
CN1C(=O)[C@H]2[C@@H](c3ccc(C(F)(F)F)cc3)N[C@]3(CCCN(CC4CCCCC4)C3=O)[C@H]2C1=O	6	-7	-12	0	-15	7
Cc1ccc(-c2nnn(CC(=O)N3CCN(c4ccccc4)CC3)n2)o1	30*	4	-21	1	-18	8
CC(=O)c1ccc(N2CCN(C(=S)Nc3ccc(Oc4ccccc4)cc3)CC2)cc1	-7	-2	35*	12	21	-14
COc1ccc(OC)c(S(=O)(=O)NCC(c2ccco2)N2CCc3ccccc32)c1 (stereo not drawn)	24*	2	-24	0	-18	5
CCOC(=O)[C@]12Cc3c(cc(OC)c(OC)c3OC)[C@H]1N(C1CCCCC1)C(=O)c1cc(OC)ccc12	.	.	.	2	-1	0
O=C(c1cccc(Cl)c1)N1CCN(Cc2ccc3c(c2)OCO3)CC1	-2	-6	-3	0	-3	0
O=C(OCC(=O)N1CCCC1)c1cc(Cl)ccc1Cl	8	3	-1	0	12	-8
COc1ccc(N(CC(=O)Nc2ccc(OC)c(Cl)c2)S(=O)(=O)c2c(C)noc2C)cc1	-3	-1	3	3	-5	16
CCN(c1ccccc1)S(=O)(=O)c1ccc(C(=O)NCC(c2cccs2)N(C)C)cc1 (stereo not drawn)	-24	-5	36*	7	-10	11
COc1cccc(N2CCN(c3ncnc4c3cnn4-c3ccc(C)cc3C)CC2)c1	-23	3	64*	11	12	-1
CCOC(=O)C1(C)CCCN1C(=O)c1ccc(OC)cc1 (stereo not drawn)	12	-5	-16	0	-14	18
COc1ccc(CN2CCC(Oc3ccc(C(=O)N4CCCC4)cc3)CC2)c(F)c1	-23	-6	61*	1	-8	3
Cc1occc1C(=O)N1CCCC(CCC(=O)NCc2ccc(F)c(F)c2)C1 (stereo not drawn)	11	-6	-6	1	-13	11
COc1ccc(NC(=O)c2cccc(N3C(=O)C4C5C=CC(C6CC56)C4C3=O)c2)cc1 (stereo not drawn)	-15	5	20	15*	8	-19
